Source: PubChem (several laboratories)
Only some compounds are listed: those with a hit (about 2.8% of all), similar ones and a draw of the others.
ERa coact pot – enhancers of ERα–SRC-1 coactivator binding, primary screen, biochemical, TR-FRET, ERα LBD, low estradiol. Estrogen receptor (Homo sapiens), P03372. hit rate 1.3% among 86,000. TR-FRET ERalpha-LBD/SRC-Cy5 coactivator binding, 2 h; 100 = basal binding, no effect. coactivator binding (% of control), % at 25.6 µM; in the data active = activity above about 200%;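 also: binding measured in presence of low estradiol as agonist stimulus; 0% = peptide alone without receptor and 100% = receptor with peptide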
ERb SRC1 inh – inhibitors of ERβ-SRC1 coactivator interaction, primary screen, biochemical, TR-FRET, ERβ LBD, SRC-1 peptide; Estrogen receptor beta (Homo sapiens), Q92731; TR-FRET ER-beta LBD / SRC1-Cy5 peptide binding; receptor agonist-loaded with 1 µM estradiol; inhibition, % at 25.6 µM; hit rate 1.3% among 86,000; AID 633, 2007;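 active = compounds whose percent inhibition of the receptor-coactivator binding signal exceeds about 50% in the single-dose screen, limit read from the data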;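 also: 0% = receptor plus peptide wells without compound and 100% = peptide-only wells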
MRP-1 activ – H69AR viability gain despite doxorubicin, primary screen, MRP-1 activator project, H69AR cells, CellTiter-Glo. viability increase, % at 10 µM. AID 799, 2007. viability rescue. hit rate 0.61% among 140,000;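 active = viability gain under doxorubicin at or above a set limit, the compound median plus 3 SD, cut at about 4.7% in these data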;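 also: MRP-1 overexpressing cells given doxorubicin 25 µM after compound pretreatment; 18-22 h compound pretreatment then 72 h with doxorubicin before readout; 0% = doxorubicin-only wells and 100% = vehicle-treated cells without doxorubicin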
ERa coact inh – ERα–SRC-1 coactivator interaction inhibitors, primary screen, biochemical, TR-FRET, ERα LBD, estradiol-bound. TR-FRET ER-alpha LBD / SRC-1 peptide. inhibition, % at 25.6 µM. AID 629, 2007. hit rate 1.7% among 86,000; in the data active = inhibition above about 50%;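 also: 0% = receptor plus peptide control and 100% = peptide only without receptor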
MRP reversal – reversal of MRP1-mediated doxorubicin resistance, primary screen, H69AR cells, doxorubicin co-treatment; H69AR cells + 2 uM doxorubicin, CellTiter-Glo, 72 h; differential viability (reversal), % at 10 µM; hit rate 0.04% among 85,000; AID 602, 2007;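 active = viability drop by adding the cancer drug above about 55%, with treated viability meeting a 40% cutoff, limit read from the data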;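 also: viability without doxorubicin minus viability with 2 µM doxorubicin for each compound; larger differential means the compound sensitizes cells more to doxorubicin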
Smad3 FoxH1 inh – Smad3/FoxH1 peptide binding inhibitors, primary screen, biochemical, TR-FRET; inhibition, % at 25 µM; hit rate 0.29% among 88,000; Mothers against decapentaplegic homolog 3 (Homo sapiens), P84022; TR-FRET Smad3/Dy647-FoxH1 peptide binding, europium anti-His;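 active = compounds that reduce the energy-transfer binding signal between the protein and its labelled peptide by more than half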;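 also: 0% = Smad3 plus labelled peptide maximal FRET and 100% = peptide-only background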
Target sequence (P84022 whole entry, looked up): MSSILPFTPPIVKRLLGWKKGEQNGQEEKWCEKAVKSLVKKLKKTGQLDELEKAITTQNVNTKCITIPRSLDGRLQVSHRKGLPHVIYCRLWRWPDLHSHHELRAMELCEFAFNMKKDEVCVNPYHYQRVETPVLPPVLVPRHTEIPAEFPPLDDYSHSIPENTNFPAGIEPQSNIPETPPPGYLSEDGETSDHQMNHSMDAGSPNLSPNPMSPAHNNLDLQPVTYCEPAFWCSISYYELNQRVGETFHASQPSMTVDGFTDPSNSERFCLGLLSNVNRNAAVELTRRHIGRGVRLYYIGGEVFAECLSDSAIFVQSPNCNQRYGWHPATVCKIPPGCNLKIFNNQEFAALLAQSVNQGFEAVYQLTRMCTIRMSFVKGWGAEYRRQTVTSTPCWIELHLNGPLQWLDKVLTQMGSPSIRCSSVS
* = called active by the depositor; x = no result shown; [ ] = remark or other dose.

SMILES	ERa coact pot	ERb SRC1 inh	MRP-1 activ	ERa coact inh	MRP reversal	Smad3 FoxH1 inh
CCOC(=O)c1cnc(-n2cc(C)cn2)nc1NCc1ccc2c(c1)OCO2	100	32	-1	65*[fluorescence artefact?]	1	2
CCCCOC(=O)c1ccc(NC(=O)/C=C/c2cccs2)cc1	x	x	4.8*	x	x	x
CN(C)c1ccc(NC(=O)COC(=O)c2cc(=O)c3ccccc3o2)cc1	x	x	-1	x	x	x
CNc1ccc(Br)cc(C(=O)/C=C/c2ccc(OC)cc2OC)c1=O	x	x	-5	x	x	x
Cc1nc(=O)c(-c2ccccc2)c(C)n1-c1ccc(C(=O)O)cc1	122	-1	9.1*	-2	-5	0
C=CCNC1=C(Cl)C(=O)N(c2ccccc2Cl)C1=O	107	-8	0	-8	11	4
O=C(CSCSCC(=O)NCC1CCCO1)NCC1CCCO1 (stereo not given)	111	12	0	9	9	0
CCN(CC)S(=O)(=O)c1ccc(N2CCOCC2)c(NC(=O)CC23CC4CC(CC(Br)(C4)C2)C3)c1	x	x	-3	x	x	x
c1ccc(-c2noc(-c3ccc4c(c3)OCO4)n2)nc1	45	57*	-5	62*[fluorescence artefact?]	1	7
C=CCn1c(SCc2cc(=O)n3ccsc3n2)nc2sc(C)c(C)c2c1=O	72	33	x	57*[fluorescence artefact?]	-9	-2
Cc1ccc(-n2c(N)c(-c3nc4ccccc4n3C)sc2=S)cc1	81	-4	-2	-5	-1	5
O=c1[nH]c2ccccc2nc1-c1cccs1	124	-8	-4	0	5	8
O=C(Nc1c(-c2ccccc2)nc2sccn12)c1ccccc1	71	71*[fluorescence artefact?]	-1	72*[fluorescence artefact?]	11	51*
Cc1cc(NC(=O)CSc2nnc(C3CC3)n2C)no1	111	-5	-1	-1	-2	2
Nc1ccc(CC2SC(=O)NC2=O)cc1 (stereo not given)	99	-7	9.4*	1	13	1
Cc1nnc(SCC(=O)NCCc2ccccc2)[nH]c1=O	121	3	x	-4	-5	-8
O=c1oc2c3c4c(cc2s1)CCCN4CCC3	27	68*[fluorescence artefact?]	-3	72*[fluorescence artefact?]	-11	8
O=C1c2ccccc2C(=O)N1CCn1nc(Cl)nc1Cl	118	59*[fluorescence artefact?]	2	-13	-13	4
CC(C)OC(=O)CSc1nnc(-c2ccc(C(C)(C)C)cc2)n1N	111	-2	-3	98*[fluorescence artefact?]	4	7
NC(N)=N[C@@H]1C(O)[C@H](N=C(N)N)[C@@H](O)C(O)[C@H]1O (stereo not given in full)	x	x	x	x	x	7
CCOC(=O)c1c(N)sc(N)c1C(=O)OCC	x	x	-1	x	x	x
Cc1nn(Cc2c(F)c(F)c(F)c(F)c2F)c(C)c1NC(=O)c1ccc(COc2ccc(F)cc2)o1	x	x	6.7*	x	x	x
Cc1cccc(-n2cnc(C(=O)N/N=C\c3ccc(Br)cc3)c2)n1	515*[fluorescence artefact?]	32	-2	-8	-4	12
COc1ccc(C(=O)NCc2ccccc2)cc1S(=O)(=O)N1CCCc2ccccc21	x	x	5.4*	x	x	x
Cc1ccc(S(=O)(=O)N2CCN(c3nc4ccccc4nc3-n3nc(C)cc3C)CC2)cc1	185	-9	-2	9	2	2
SMILES	ERa coact pot	ERb SRC1 inh	MRP-1 activ	ERa coact inh	MRP reversal	Smad3 FoxH1 inh
O=C1c2ccccc2-c2ccc(NC(=O)[C@H]3CCCC[C@@H]3C(=O)O)cc21	x	x	x	x	x	4
COC(=O)c1ccc(CSc2nc3c(c(=O)n2-c2ccc(C)cc2)SCC3)o1	336*[fluorescence artefact?]	27	0	21	26	4
Cc1cc(=S)[nH]c2ccccc12	85	4	0	0	-14	13
COc1ccc2c(c1)CN([C@H](C)[C@@H]1CC[C@@H]3[C@H]4CC[C@H]5C[C@@H](O)CC[C@]5(C)[C@@H]4CC[C@]31C)CO2	x	x	x	x	x	31
O=C1C[C@H]2C(=O)[C@@H]1[C@@H](C(=O)O)[C@H]2C(=O)O	x	x	x	x	x	-8
COc1ccc(NC(=O)CC2C(=O)N(c3ccc(F)cc3)C(=S)N2NC(=O)c2ccc(Cl)cc2)cc1 (stereo not given)	x	x	4.8*	x	x	x
CN(C)c1ccc(/C=C/C(O)=C2/C(=O)N(C)C3(C)CC2c2ccccc2O3)cc1 (stereo not given)	27	60*[fluorescence artefact?]	-1	74*[fluorescence artefact?]	-15	7
C[C@H](NS(=O)(=O)c1ccccc1)C(=O)OCC(=O)NC(=O)Nc1ccc2c(c1)OCCO2	x	x	-2	x	x	x
CC(=O)c1cccc(S(=O)(=O)N2CCN(c3nc4cc(C)cc(C)c4cc3C#N)CC2)c1	183	58*[fluorescence artefact?]	3	40	x	-12
COc1nc(C)nc2c1ccc1ccccc12	102	-3	-2	-6	14	8
O=S(=O)(c1cccc(-c2csc(-c3ccccc3)n2)c1)N1CCOCC1	272*	2	-3	-4	-11	3
N[C@H](CO)C(=O)NCC(=O)O	x	x	x	x	x	-4
COCCN=C1Sc2nc3ccc(C)cc3cc2CN1Cc1ccco1	x	x	-5	x	x	x
COc1cccc(-c2nc(N3CCC(C)CC3)c3ccccc3n2)c1O	x	x	-1	x	x	x
Cc1ccc(C2C(C#N)=C(N)Oc3c2sc2ccccc32)o1 (stereo not given)	74	70*[fluorescence artefact?]	-2	70*[fluorescence artefact?]	-32	8
CN(CCC(=O)O)S(=O)(=O)c1ccccc1	x	x	x	x	x	-12
CCOc1cc(-n2cnnn2)c(OCC)cc1NC(=O)c1cc2ccc(N(CC)CC)cc2oc1=O	191	53*[fluorescence artefact?]	x	84*[fluorescence artefact?]	-8	5
Cc1ccc(S(=O)(=O)NCCSc2nnnn2C)cc1	112	75*[fluorescence artefact?]	-1	-1	6	3
Cc1cccc(C(OC(=O)c2ccco2)C(=O)NCc2ccccc2)n1 (stereo not given)	53	74*[fluorescence artefact?]	-2	68*[fluorescence artefact?]	-3	-5
CCOC(=O)c1c(NC(=O)CSc2nnc(-c3ccco3)o2)sc(C(C)=O)c1C	156	-3	-4	10	-3	5
C=CCSc1nc2sc(C)c(C)c2c(=O)n1CC=C	88	-2	3	6	22	-6
Cc1ccc(C)c(C(=N)c2ccccc2Cc2ccccc2)c1	x	x	x	x	x	3
CC(C)C(OC(=O)c1cccs1)C(=O)NCc1cccs1 (stereo not given)	102	1	-1	-1	1	3
Nn1c(COc2ccccc2)nnc1SCC(=O)O	252*[fluorescence artefact?]	-3	-1	-2	-4	7
